# BAZ2B block: qHTS Assay for Inhibitors of BAZ2B; AID 504333, 2011; Bromodomain adjacent to zinc finger domain protein 2B (Homo sapiens), Q9UIF8; AlphaScreen BAZ2B-H3K14Ac peptide displacement; Potency, µM (titrated, usually from 114 µM), usual class: inhibitors; 360,000 tested, 4.4% active; note: nearly all actives have a fitted effect of over 60% in size
#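 BAZ2B (50 nM) with biotin-H3(5-23)K14Ac peptide (50 nM) in PBS pH 7.4, 0.01% Tween-20, preformed 30 min, then compound 30 min at room temperature; top concentration 110uM. AlphaScreen streptavidin donor/nickel chelate acceptor beads (10 ug/mL final), 20 min dark, signal read.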
# HP1b binding inh: HTS for Inhibitors of HP1-beta Chromodomain Interactions with Methylated Histone Tails. Chromobox protein homolog 1 (Homo sapiens), P83916. AlphaScreen HP1-beta / biotin-H3K9me3 peptide binding. Potency, µM (series often up to 114 µM), usual class: inhibitors. 390,000 tested, 0.56% active. AID 540317, 2011; note: nearly all actives have a fitted effect of over 70% in size
#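 HP1-beta protein (50 nM final) preincubated 30 min at room temperature with biotinylated H3(1-18)K9me3 peptide (50 nM) in PBS pH 7.4, 0.01% Tween-20, then compound added for 30 min. AlphaScreen streptavidin donor/nickel chelate acceptor beads (10 ug/mL final), 30 min dark, luminescence read.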
# G9a block: qHTS Assay for Inhibitors of Histone Lysine Methyltransferase G9a; Histone-lysine N-methyltransferase EHMT2 (Homo sapiens), Q96KQ7; G9a H3K9 monomethylation, AlphaScreen, 2 h; Potency, µM (series often up to 102 µM), actives largely listed as inhibitors; 350,000 tested, 8.8% active; AID 504332, 2011; note: nearly all actives have a fitted effect of over 75% in size
#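 Signal arises when biotinylated H3K9 peptide, once monomethylated, bridges streptavidin donor and antibody-captured acceptor beads. Enzyme at 20 nM was preincubated 15 min with test compounds; peptide 500 nM and SAM 20 uM then reacted for 2 h.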
# JMJD2A Tudor inh: qHTS Assay for Inhibitors of JMJD2A-Tudor Domain; AID 504339, 2011; Potency, µM (highest dose often 114 µM), usual class: inhibitors; AlphaScreen JMJD2A-Tudor / H3K4me3 peptide binding; Lysine-specific demethylase 4A (Homo sapiens), O75164; 390,000 tested, 4.4% active; note: nearly all actives have a fitted effect of over 50% in size
# Target sequence (O75164 whole entry, looked up, the tested form may be a part): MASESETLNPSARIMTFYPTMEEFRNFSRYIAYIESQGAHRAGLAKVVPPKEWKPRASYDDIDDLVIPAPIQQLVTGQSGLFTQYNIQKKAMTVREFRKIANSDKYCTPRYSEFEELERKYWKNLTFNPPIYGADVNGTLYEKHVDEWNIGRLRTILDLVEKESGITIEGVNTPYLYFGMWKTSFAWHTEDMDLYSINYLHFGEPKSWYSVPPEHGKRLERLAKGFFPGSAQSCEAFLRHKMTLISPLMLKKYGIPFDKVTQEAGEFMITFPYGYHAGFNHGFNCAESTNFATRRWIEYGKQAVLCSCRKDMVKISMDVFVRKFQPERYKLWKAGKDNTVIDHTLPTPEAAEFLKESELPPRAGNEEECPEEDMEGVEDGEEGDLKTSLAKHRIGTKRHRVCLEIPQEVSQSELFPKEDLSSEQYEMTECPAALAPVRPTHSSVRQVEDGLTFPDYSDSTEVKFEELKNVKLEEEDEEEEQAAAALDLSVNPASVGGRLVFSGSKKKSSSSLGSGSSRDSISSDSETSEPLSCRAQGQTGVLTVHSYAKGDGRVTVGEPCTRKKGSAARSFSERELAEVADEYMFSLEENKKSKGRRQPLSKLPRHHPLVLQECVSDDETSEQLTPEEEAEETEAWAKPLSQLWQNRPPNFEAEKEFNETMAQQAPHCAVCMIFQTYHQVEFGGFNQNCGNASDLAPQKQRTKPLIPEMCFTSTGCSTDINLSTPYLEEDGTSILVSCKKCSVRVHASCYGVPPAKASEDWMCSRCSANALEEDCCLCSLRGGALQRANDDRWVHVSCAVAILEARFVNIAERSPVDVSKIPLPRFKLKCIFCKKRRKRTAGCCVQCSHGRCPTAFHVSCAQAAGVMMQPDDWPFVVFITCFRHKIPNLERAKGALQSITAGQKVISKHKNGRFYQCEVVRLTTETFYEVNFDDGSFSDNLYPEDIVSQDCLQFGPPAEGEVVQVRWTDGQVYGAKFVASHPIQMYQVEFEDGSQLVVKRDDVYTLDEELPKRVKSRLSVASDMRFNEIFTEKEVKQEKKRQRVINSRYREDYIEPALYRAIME
# CtBP-E1A inh: qHTS Assay for Inhibitors of the CtBP/E1A Interaction; AlphaScreen GST-E1A/His-CtBP binding, 1536-well; hits give low values; 340,000 tested, 0.49% active; CtBP / adenovirus E1A interaction (AlphaScreen); activity change, % (no concentration beside the values); AID 651724, 2012; in the data active = activity change below about -65%; inconclusive = mostly about -30% to -63%
#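 AlphaScreen with 125 nM GST-E1A and 125 nM His-CtBP (5X stocks) in Tris pH 8.0, 300 mM NaCl, BSA, Tween 20, TCEP. Compounds preincubated 2 h at 37 deg C, then glutathione donor/nickel acceptor beads added for 1 h at 37 deg C in dark.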
# Six1-Eya2 inh: qHTS Assay for Inhibitors of the Six1/Eya2 Interaction; Homeobox protein SIX1 (Homo sapiens) + Protein phosphatase EYA2 (Homo sapiens), …; AlphaScreen GST-Six1/His-Eya2 binding, biochemical; hits give low values; activity change, % (concentration not given with the values); 360,000 tested, 0.56% active; AID 651725, 2012; in the data active = activity change below about -65%; inconclusive = mostly about -30% to -63%
#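 GST-Six1 + His-Eya2 (5X stock: 250/500 nM); Tris pH 8.0, 300 mM NaCl, 0.05% BSA, 0.02% Tween 20; GSH donor/Ni acceptor beads; 1 h 37 °C dark; AlphaScreen readout.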
# A number is an active result; . = inactive; ? = inconclusive; / = no result given; [ ] = remark or other dose. In the library only some 10% were active in any assay of this set; here they are far more common. Unless noted, calls come from the whole dose curve; as a rule, active = well fitted inhibition curve with a large enough effect; inconclusive = small, poorly fitted or top-dose-only effect; inactive = no such curve, though single readings can be large or run the other way.
SMILES,BAZ2B block,HP1b binding inh,G9a block,JMJD2A Tudor inh,CtBP-E1A inh,Six1-Eya2 inh
CCCCn1c(SCC(=O)NCc2ccco2)nc2ccccc2c1=O,.,.,.,.,.,.
CCOc1ccc(-c2nnc3ccc(SCC(=O)Nc4cc(C)on4)nn23)cc1,.,.,.,.,.,.
CCOc1ccc(C(=O)c2cn(CC(=O)Nc3ccc4c(c3)OCO4)c3ccc(OC)cc3c2=O)cc1,.,.,?,.,/,/
COc1ccc(-c2cc(C(=O)N3CCN(c4ccccc4O)CC3)c3ccccc3n2)cc1,.,.,?,.,/,.
Cc1ccc(Cl)cc1N1CCN(C(=O)c2sc3nc4n(c(=O)c3c2C)CCC4)CC1,.,.,.,.,/,/
COc1ccc(N2CCN(C(=O)c3ccc(S(=O)(=O)N4CCOCC4)cc3)CC2)cc1,.,.,8.91µM,.,.,.
COc1ccc(Cl)cc1NC(=O)Cn1c(=O)n(Cc2nc(C)no2)c(=O)c2ccccc21,.,.,.,.,/,/
CCOC(=O)N1CCN(C(=O)COC(=O)c2ccccc2NCCO)CC1,.,.,50µM,.,.,.
CCCCC[C@]12Cc3cc(OC)c(OC)cc3C(O1)c1c(cc(C)n(-c3ccccc3)c1=O)O2,11.2µM,/,.[2.33 µM],/,/,/
Cc1ccc(-c2noc(-c3cccnc3N(C)Cc3ccc(Cl)cc3)n2)cc1,.,.,?,.,/,/
CCN(CC)c1ccc(/C=N/N2CCN(Cc3ccc(C)cc3)CC2)c(O)c1,.,?,.[12.7 µM],?,.,.
COc1ccc(C(=O)N/C(=C\c2ccccc2)C(=O)NC(CCSC)C(=O)O)cc1 (centres undefined),.,.,56µM,.,.,.
Cc1cccc(C)c1OCc1cn(CC(=O)c2ccc(O)cc2)nn1,/,.,/,89.1µM,.,.
CN(Cc1ccccc1)S(=O)(=O)c1cc(Br)cc2c1N(C(=O)C1CC1)CC2,.,.,.,.,/,/
CN(C)c1ccc(NC(=O)Cn2nnc3sc4c(c3c2=O)CCC(C(C)(C)C)C4)cc1 (centres undefined),?,.,4.5µM,?,/,/
O=[N+]([O-])c1cc(/C=N/N2CCN(C3c4ccccc4-c4ccccc43)CC2)ccc1Cl,?,.,?,?,.,.
O=C(c1ccco1)N1CCN(CCCCN2C(=O)c3ccccc3C2=O)CC1,.,.,.,.,.,.
O=C(CC(=O)c1ccccn1)c1ccccc1,/,.,/,25µM,?,?
Cc1cc(C)c2nc(NNC(=O)c3ccc(S(=O)(=O)N4CCCC(C)C4)cc3)sc2c1 (centres undefined),8.9µM,.,45µM,?,.,.
Cc1nnc(SCc2cc(=O)n3c(C)cccc3n2)s1,.,.,.,.,/,/
N[C@@H](Cc1ccc(O)cc1)C(=O)O,/,/,.,/,/,/
CCN(CC)c1ccc(NC(=O)c2cc3c(OC)cccc3[nH]2)cc1,20µM,45µM,8.9µM,16µM,?,?
Cc1oc(-c2ccccc2F)nc1CS(=O)(=O)CC(=O)N1CCN(Cc2ccccc2)CC1,.,.,50.1µM,.,.,.
Cc1ccc(CNc2oc(-c3ccc(COc4ccc(C)cc4)o3)nc2C#N)cc1,?,.,?,.,/,/
CN(C)c1ccc(NC(=O)C2CCCN(S(=O)(=O)c3ccccc3)C2)cc1 (centres undefined),?,.,8.9µM,.,.,.
SMILES,BAZ2B block,HP1b binding inh,G9a block,JMJD2A Tudor inh,CtBP-E1A inh,Six1-Eya2 inh
O=C1c2cccc3cccc(c23)C(=O)N1c1ccc(O)cc1,79µM,.,.,.,/,.
Nc1ccc(N2CCCCC2)c(S(=O)(=O)Nc2ccccc2Cl)c1,?,?,14µM,?,.,.
CC1CCC2C(=O)N(c3ccc(NC4CCN(Cc5ccccc5)CC4)c([N+](=O)[O-])c3)C(=O)C2C1 (centres undefined),35µM,?,40µM,32µM,/,?
CCc1ccc(S(=O)(=O)/N=C2/C=C(Sc3ncn[nH]3)C(=O)c3ccccc32)cc1,44.7µM,?,1.41µM,3.98µM,.,.
O=c1[nH]c(CSc2nnc(-c3ccncc3)n2Cc2ccco2)nc2ccccc12,.,.,.,.,.,.
COc1cc([N+](=O)[O-])cc(/C=N/NC(=O)c2cncc(Br)c2)c1O,10µM,.,/,20µM,-89.7,-92.9
CCc1ccc(CNc2ccc(O)cc2)cc1,40µM,.,?,56µM,?,.
O=C(O)c1cccc(N2C(=S)N=C(Nc3ccccc3)C23CCCCC3)c1,.,.,.,.,.,.
NC(=O)COC(=O)/C=C/c1ccccc1[N+](=O)[O-],.,.,.,.,.,.
C/C(Cl)=C/Cn1c(SCC(C)C)nc2c1c(=O)[nH]c(=O)n2C,.,.,50µM,.,.,.
COc1cc(/C=C/c2nc3cc(Cl)ccc3c(=O)n2-c2ccc(C)cc2C)cc(OC)c1OC,.,.,.,.,/,/
Cc1ccc(C2(O)CN(c3ccccc3)C3=[N+]2CCS3)cc1 (centres undefined),?,.,.,.,.,.
CN(C)c1ccc(C(=O)Nc2nc3c(s2)CCCC3)cc1,?,?,35.5µM,79.4µM,.,.
CCCNC(=O)Cn1nc(-c2ccc(F)cc2)c2cnc3ccc(F)cc3c21,.,.,.,.,/,/
COc1cc(OC)cc(C(=O)Nc2nc(-c3nnn(-c4ccc(F)c(Cl)c4)c3C)ns2)c1,.,.,.,.,/,/
Cc1cc(C(=O)CSc2nncs2)c(C)n1-c1ccc2c(c1)OCO2,45µM,?,?,?,.,.
Cc1noc(C)c1C(=O)Nc1ccc(S(=O)(=O)N2CCC(C)CC2)cc1,.,.,22µM,.,.,.
CCOc1cc(/C=N/N=C/c2ccc(O)c(OCC)c2)ccc1O,.,.,.,.,.,.
Cc1nnc(SCc2cc(=O)n3cccc(C)c3n2)s1,.,.,.,.,/,/
COc1cccc(NC(=O)c2c(C)oc3nc(C)nc(N4CCCC4)c23)c1,.,.,?,.,/,/
Cc1cc(C(F)F)nn1CC(=O)NC1C(=O)N2C(C(=O)O)=C(CSc3nnnn3C)CSC12 (centres undefined),56µM,.,35µM,.,.,.
COc1ccc(-c2nc(SC(CC(=O)NCc3ccccc3)c3ccc(OC)c(OC)c3)n[nH]2)cc1 (centres undefined),.,.,45µM,.,/,?
COc1ccccc1/C=C/C(=O)NCC(=O)N/N=C(/C)c1ccc(Cl)cc1,.,.,.,.,/,.
CC(=O)[C@@H]1[C@@H]2C(=O)N(Cc3ccccc3)C(=O)[C@@H]2C2c3ccccc3C=CN21 (some centres undefined),.,.,2.8µM,?,.,.

# Screening results deposited in PubChem BioAssay by National Center for Advancing Translational Sciences (NCATS).
